Data published in PubChem BioAssay (NCI).
The panel holds about 83,000 compounds, 20% with a hit somewhere; the sample as a whole holds those more often.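 A percent growth of 40 corresponds to 60% growth inhibition; 0 means no net growth; -100 means all cells died. Active threshold: below 10.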 Unmarked numbers belong to inactive results. Calls of active or inactive are those of the source.

test system: NCI-H23 lung; assay: NCI-60 one-dose screen, 48 h (100 = growth as untreated, 0 = no growth, -100 = all killed); details: 10 µM unless noted
Description: Growth inhibition of the NCI-H23 human Non-Small Cell Lung tumor cell line is measured as a screen for anti-cancer activity. Cells are grown in 96 well plates and exposed to the test compound for 48 hours. Compounds are tested at a single concentration, which is 10^-5 M for most compounds. The reported endpoint is percent growth (GI% or GIPRCNT), where numbers from 0 - 100% represent growth inhibition, and numbers from -100% - 0 represent cell death. For example, a value of 40 represents 60% growth inhibition. A value of 0 means no net growth occurred over the course of the experiment. A value of -40 indicates 40% of cells at the beginning of the experiment died by the end of the experiment. A value of -100 means all cells are dead at the end of the experiment.
NCI-60 Human Tumor Cell Lines Screen was performed using the standard one-dose NCI protocol, which is described in more detail at https://dtp.cancer.gov/discovery_development/nci-60/default.htm.
Compounds with GIPRCNT values below 10 were considered active. Activity score was based on GIPRCNT using the following formula: […]
Score is 0 for GIPRCNT values of 100 or above, 50 for GIPRCNT values of 0, and 100 for GIPRCNT values of -100.

Row | Structure (SMILES) | growth
1 | OCCCC1CCN(C(Cc2ccccc2)c2ccccc2)CC1 (stereo not given) | 102%
2 | CN(C)CC(=O)Nc1ccc2ncnc(Nc3ccc(Oc4cccc(C(F)(F)F)c4)c(Cl)c3)c2c1 | 75.9%
3 | C#Cc1ccc(NC(=O)c2ccc(/C=C/C(=O)c3nccn3C)cc2)cc1 | -56% (active)
4 | C=CCc1c2c(c(OC)c3ccoc13)C(=O)/C(=C/c1ccccc1OC)O2 | 19.7%
5 | CCOC(=O)c1nc(Nc2ccc(NC(=O)Nc3ccc(F)cc3)cc2)c2ccccc2n1 | 92.3%
6 | Cc1ccc(Cc2cnc(NC(=O)c3cc(Br)cs3)s2)cc1 | 73.1%
7 | N#CCSc1nnc2n(Cc3ccccc3)c(=O)c3c4c(sc3n12)CCCC4 | 105%
8 | C/C(=C(/c1ccc(Cl)cc1)c1ccc(OCCN2CCCC2)cc1)c1ccc(Cl)cc1 | 80.3%
9 | O=C(Cn1c2c(c3ccccc31)CCCC2)Nc1ccc(-c2nc3ccccc3s2)cc1 | 94.5%
10 | CC1=C(Nc2ccc(N3CCN(C)CC3)cc2)C(=O)c2cncnc2C1=O | 72.6%
11 | O=C1N(Cc2ccccc2Cl)c2ccccc2C12NN=C(c1cccc(Cl)c1)S2 (stereo not given) | -18.7% (active)
12 | O=C(COc1ccc(-c2nc3ccccc3[nH]2)cc1)N=Nc1c(O)[nH]c2ccc(Cl)cc12 | 87.3%
13 | Fc1ccc(Nc2nc3nonc3nc2Nc2ccc(I)cc2)cc1 | -19.5% (active)
14 | COc1ccc(/C=N/C2=C(C#N)C(c3cccc(Cl)c3)c3c(ccc4ccccc34)O2)cc1 (stereo not given) | 53.5%
15 | Cc1cc(Cl)ccc1NC(=O)c1cc2ccccc2cc1O | 7.5% (active)
16 | O=C(CCC(=O)N/N=C/c1ccccc1O)N/N=C/c1ccccc1O | 61.2%
17 | COc1ccc(/C(C)=C(/c2ccc(OCCCN(C)C)cc2)c2ccc(OC(=O)Cc3ccccc3)cc2)cc1 | 76.4%
18 | COc1cccc(/C=C/C(=O)c2cc3c(N)c(C(=O)Nc4ccccc4)sc3nc2C)c1 | 49.6%
19 | Cc1ccccc1/C=C1\CN(C(=O)OC(C)(C)C)C/C(=C\c2ccccc2C)C1=O | 8.22% (active)
20 | O=C1/C(=C/c2cccs2)SC(=S)N1CCCN1CCOCC1 | 96.7%

Row | Structure (SMILES) | growth
21 | COC1C[C@H](O[C@@H]2C[C@H](O[C@@H]3C[C@H](O[C@@H]4C(=O)c5c(cc6cc(O[C@H]7C[C@@H](O[C@H]8C[C@@H](O)[C@H](O)C(C)O8)[C@H](O)C(C)O7)c(C)c(O)c6c5O)C[C@H]4C(OC)C(=O)[C@@H](O)[C@@H](C)O)OC(C)[C@H]3O)OC(C)[C@@H]2O)OC(C)[C@@H]1O (stereo not given in full) | -1.75% (active)
22 | Cc1ccc(C2=Nc3c(N)ncnc3NC(c3ccc4c(c3)OCO4)C2)cc1 (stereo not given) | 74.3%
23 | CCc1ccc(C(=O)/C=C/C23c4ccccc4C(c4ccccc42)C2C(=O)NC(=O)C23)cc1 (stereo not given) | 15.9%
24 | CN1CCN(Cc2ccc(NC(=O)c3cncc(C#Cc4cnc(N)c5ccccc45)c3)cc2C(F)(F)F)CC1 | -74.1% (active)
25 | CC(C)c1ccc(COCc2cc(CN3CCCC3)c(O)c3ncccc23)cc1 | 8.78% (active)
26 | O=c1oc2ccc([N+](=O)[O-])cc2cc1Br | 107%
27 | O=C1c2c(c3c4ccccc4[nH]c3c3ccc4ccccc4c23)C(=O)N1CCN1CCCCC1 | 30.5%
28 | Cc1ccc(CNc2ccc(Cl)cc2NCc2ccc(C)c(O)c2)cc1O | 3.7% (active)
29 | CCn1cc(C(=O)N/N=C/c2cccs2)c(=O)c2cc(F)c(N3CCNC(C)C3)c(F)c21 (stereo not given) | 89.8%
30 | CCO/C=N/C1=C(C#N)C(c2ccc(OC)cc2)c2sc3c(F)cccc3c2O1 (stereo not given) | 48.9%
31 | CCCC(O)Cn1ncc(C(=O)OCC)c1NC(=O)NCc1ccccc1F (stereo not given) | 81.1%
32 | CC1=Nc2cnc(Nc3ccc(OCCN4CCCCC4)cc3)nc2Nc2ccccc21 | 71.5%
33 | COCCNC(=O)c1ccc(-c2nc3ccc4[nH]ncc4c3c3c2CCCC3)cc1 | 43.5%
34 | O=C(Cn1c(-c2ccc([N+](=O)[O-])cc2)nc2ccccc21)NNC(=O)c1cccnc1 | 83.4%
35 | CC(C)CCNC(=O)Cn1cccc(NC(=O)OCc2ccccc2)c1=O | 88%
36 | N#Cc1cccc(-c2c(-c3ccc4ccccc4c3)oc3ccccc3c2=O)c1 | 60.7%
37 | Cc1cccc2c1NC(=O)C2(c1ccc(O)cc1)c1ccc(O)cc1 | 38%
38 | CCCCCCCCCCCCCCCC(N)c1ccccc1 (stereo not given) | -24.4% (active)
39 | O=C1NC(=O)c2c1c1c3ccccc3ccc1c1[nH]c3ccc(Br)cc3c21 | 2.08% (active)
40 | O=C1Nc2ccccc2/C1=C\c1nc(-c2ccccc2)n2ccccc12 | 85%
